Bioassay records deposited in PubChem by National Center for Advancing Translational Sciences (NCATS).
Giardia FBPA inh: qHTS Assay for Inhibitors of Fructose-1,6-bisphosphate Aldolase from Giardia Lamblia | A8B2U2 | purified Giardia FBPA | Potency, µM (doses to about 59.6 µM), without a hit: at the top dose activity, negative = inhibition, hits mostly inhibitors | 290,000 tested, 0.71% active; also: potency is read from the fitted curve at half-maximal effect; % is scaled to controls: 0 for no effect and ±100 for the full control effect; nearly all actives have a fitted effect of over 55% in size
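Giardia FBPA (40 nM reagent) was preincubated 10 min at RT with compound (up to 57.5 uM final), then substrate plus GAPDH/TPI/NAD/arsenate coupling system with diaphorase/resazurin was added; resorufin fluorescence (525/598 nm) was read after 20 min.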
LmPK inhibitor: qHTS Assay for Inhibitors of Leishmania Mexicana Pyruvate Kinase (LmPK); Q27686; purified LmPK, Kinase-Glo ATP luminescence, 1 h; Potency, µM (top dose mostly 57.5 µM), for inactives: top-dose activity change, negative = inhibition, actives largely listed as inhibitors; 290,000 tested, 0.37% active; AID 1721, 2009; also: potency is read from the fitted curve at half-maximal effect; % is scaled to controls: 0 for no effect and ±100 for the full control effect
Target sequence (Q27686 whole entry, looked up): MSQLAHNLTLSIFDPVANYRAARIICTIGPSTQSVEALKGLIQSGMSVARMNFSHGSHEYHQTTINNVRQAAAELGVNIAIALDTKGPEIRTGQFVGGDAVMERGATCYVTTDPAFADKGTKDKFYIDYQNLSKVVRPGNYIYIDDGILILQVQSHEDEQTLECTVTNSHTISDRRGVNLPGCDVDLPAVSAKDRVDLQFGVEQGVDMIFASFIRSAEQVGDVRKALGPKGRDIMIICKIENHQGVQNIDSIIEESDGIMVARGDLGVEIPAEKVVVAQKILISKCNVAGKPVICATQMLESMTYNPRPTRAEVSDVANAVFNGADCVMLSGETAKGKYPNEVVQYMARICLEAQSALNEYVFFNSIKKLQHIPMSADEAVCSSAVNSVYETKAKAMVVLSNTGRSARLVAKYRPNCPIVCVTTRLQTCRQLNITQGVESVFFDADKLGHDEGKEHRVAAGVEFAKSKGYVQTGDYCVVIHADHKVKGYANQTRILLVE
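In 50 mM imidazole pH 7.2 with 7 mM MgCl2, LmPK (0.1 nM) turned over PEP (0.5 mM) and ADP (0.1 mM) for 1 h at room temperature. Luciferase read-out of ATP.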
Cycloheximide cs: Cycloheximide Counterscreen for Small Molecule Inhibitors of Shiga Toxin; cell reporter, cycloheximide protein synthesis inhibition counterscreen; max response, %; 300,000 tested, 12% active; AID 2314, 2010; in the data active = max response mostly above about 13%, no sharp cut-off; inactive = mostly below about 14%; also: read at 38.3 µM for the half of the compounds with a filed dose; 0% is about no effect
Shiga inhibitor: A qHTS for Small Molecule Inhibitors of Shiga Toxin; Vero cells, Shiga toxin protein synthesis inhibition reporter; inhibition, % at 38.7 µM; 290,000 tested, 9.2% active; AID 2315, 2010; in the data active = inhibition mostly above about 28%, no sharp cut-off; inactive = mostly below about 43%; also: 0% is about no effect
Sm TGR block: qHTS Assay for the Inhibitors of Schistosoma Mansoni Peroxiredoxins; Schistosoma mansoni thioredoxin glutathione reductase (TGR), Q962Y6; AID 485364, 2010; Potency, µM (titrated, usually from 114 µM), for inactives: at the top dose activity change, negative = inhibition, actives largely listed as inhibitors; purified TGR, DTNB reduction, TNB absorbance 405 nm; 360,000 tested, 3% active; also: potency is read from the fitted curve at half-maximal effect; % is scaled to controls: 0 for no effect and ±100 for the full control effect; nearly all actives have a fitted effect of over 60% in size
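Kinetic colorimetric format: TGR-catalysed, NADPH-driven DTNB reduction monitored via TNB absorbance. Enzyme dispensed at 20 nM; compound exposure 15 min at room temperature before reaction start.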
Tb PYK inh: qHTS of Trypanosoma Brucei Inhibitors. TbPYK enzyme, Kinase-Glo Plus ATP luminescence, 45 min. pyruvate kinase (Trypanosoma brucei), Q57TT1. 410,000 tested, 0.12% active. Potency, µM (doses to about 76.8 µM), inactives show at the highest dose activity, negative = inhibition, hits mostly inhibitors. AID 624173, 2012; also: potency is read from the fitted curve at half-maximal effect; % is scaled to controls: 0 for no effect and ±100 for the full control effect; nearly all actives have a fitted effect of over 50% in size
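Luminescent Kinase-Glo Plus end-point after 45 min room-temperature reaction of T. brucei pyruvate kinase started with 130 uM ADP (final). Buffer TEA 50 mM pH 7.2 with KCl, MgCl2, BSA, Tween-20; titration-based qHTS with fitted concentration-effect curves.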
Numbers without * were called inactive; ? = inconclusive; . = no result given; [ ] = another dose, or the depositor's remark. Only a selection was taken, and hits are over-represented in it overall. Unless noted, calls follow the shape of the dose curve; as a rule, active = well fitted curve in the direction sought with a large enough effect; inconclusive = small, poorly fitted or top-dose-only effect, or another doubt; inactive = no such curve, though single readings can be large; an effect the other way counts as inactive or inconclusive.

SMILES | Giardia FBPA inh | LmPK inhibitor | Cycloheximide cs | Shiga inhibitor | Sm TGR block | Tb PYK inh
O=C(c1cc(-c2ccccc2)on1)N1CCN(C(=O)c2ccco2)CC1 | 0.7% | -7.1% | 19.1* | 38.2 | -28.5% | -19.4%
O=C(NCCCl)Nc1cccnc1Cl | 3.3% | -3.3% | 12.1* | 12.6 | 0.9% | -3.8%
O=C(N/N=C/c1ccccc1O)c1cccc(C(F)(F)F)c1 | -20.8% | 2.9% | 16.4 | 47.6* | 2.4% | -20.0%
CCn1nc(C)cc1C(=O)Sc1cccc(Cl)c1 | 0.6% | -4.2% | 6.4 | 28.8 | 6.31µM* | 5.4%
N#C/C(=C\c1cc2ccccc2nc1N1CCOCC1)C(=O)Nc1ccc(N2CCOCC2)cc1 | 0.6% | 0.7% | -2.7 | -7.7 | 2.1% | -1.8%
Cc1ccc(NC(=O)c2cccc3cccnc23)cc1 | 4.5% | -5.1% | 35.4* | 110.6* | -1.7% | -2.2%
O=[N+]([O-])c1ccc(C=Nc2ccccc2)cc1 | . | . | . | . | . | -4.0%
COc1ccc2c(c1)-c1nc(/N=C/c3ccccc3O)sc1CC2 | ? | -11.0% | 9.5 | 2.5 | -1.4% | -5.9%
CCc1ccc(CNC(=O)C2Cc3cc(S(=O)(=O)N4CCCCCC4)ccc3N2C(C)=O)cc1 (configuration not stated) | . | . | . | . | 12.4% | 5.5%
Fc1ccc(-c2nnn(Cc3ccc(F)cc3Cl)n2)cc1 | 4.4% | -1.0% | 23.8* | 105.1* | -2.8% | -1.7%
Cc1ccc(-c2nnc3ccccc3c2C(=O)Nc2cccc(Cl)c2)cc1 | . | . | . | . | 3.8% | 9.3%[15.4 µM]
Cn1ccc(-c2ccccc2)n1 | 2.6% | -10.8% | 19.1* | 12.5 | -6.9% | 0.3%
CC1OCC23CC[C@@]4(C)CCC(C)(C)C[C@H]4[C@]2(C)CCC12C3CC[C@@]1(C)C2C(=O)CC(=O)[C@@H]1C (some centres not stated) | 5.2% | . | . | . | . | .
O=C(c1ccc(N2C(=O)C3C4CC(C(Br)C4Br)C3C2=O)cc1)N1CCCCC1 (configuration not stated) | 2.9% | -0.6% | -3.4 | -3.0 | 1.9% | -2.0%
Cc1nnc(SCC(=O)NC(=O)Nc2ccc3c(c2)OCCO3)s1 | -1.5% | -3.2% | 30.4* | 44.7* | 4.4% | 4.9%
Cc1cccc(-c2c3c(=O)n(C)c(=O)n(C)c3cn2-c2ccccc2O)c1 | 12.6µM* | 0.3% | 8.8 | 11.3 | -11.4% | 4.1%
COC(=O)c1c(-c2ccc(Cl)cc2)noc1N1CCN(c2cccc(C)c2C)CC1 | . | . | . | . | 7.7% | 0.6%
COc1ccccc1C1CCN(c2ccc(CO)cc2[N+](=O)[O-])CC1 | -4.1% | -0.2% | 14.5* | 17.8 | 2.3% | 2.9%
COC(=O)C1=C(C)N(C)C(=O)/C1=C\c1ccco1 | -0.5% | -1.9% | -4.3 | -13.7 | -47.3% | 1.6%
Cc1cnc(C(=O)Nc2cccc(-c3nnc4n3CCCCC4)c2)cn1 | -3.5% | -2.8% | 1.0 | -5.0 | 3.8% | 2.4%
COc1ccccc1CN1CC[C@@]2(CCCN(C(=O)c3cccn3C)C2)C1 | -8.8% | . | . | . | . | -5.3%
CCCCN(CCCC)S(=O)(=O)c1ccc(NC(=O)Cc2cccs2)cc1 | 11.4% | 10.3% | 35.4* | 27.1 | -16.1% | -3.8%
COc1ccc(CN2C(=O)c3cccnc3C2=O)cc1S(=O)(=O)NCc1ccco1 | -1.0% | 1.4% | 21.0* | 51.2* | -17.9% | -3.7%
O=C1CSC(=S)N1Cc1cccs1 | . | . | . | . | . | -9.2%
COc1ccccc1S(=O)(=O)Cc1ccc(C(=O)NCc2ccc(Cl)cc2)o1 | . | . | . | . | -3.7% | 0.9%
COc1ccccc1-n1c(C)cc(/C=C2/C(=N)N3C(=NC2=O)SN=C3S(C)(=O)=O)c1C | 24.2% | -3.2%[11.5 µM] | 23.9* | 116.1* | -1.7% | -8.9%
COc1ccc(CNC(=O)C(c2ccco2)N(C(=O)c2ccccn2)c2ccccc2)cc1 (configuration not stated) | 1.6% | 6.9% | 38.1* | 83.6* | -16.2% | 8.7%
C(=N\Nc1ccccc1)/c1ccc(N2CCOCC2)cc1 | 2.0% | -3.0% | 48.5* | 69.4* | -20.4% | 3.3%
Cc1c(CNCc2ccc(OC(C)C)cc2)c(C(=O)O)c(C)n1Cc1ccc(Cl)cc1 | . | . | . | . | -14.6% | -23.1%
